Experimental data reported in the supplement of paper PMC10849652.
Targets with a hit are over-represented here; the source holds about 7,900 in all. About 0.6% of all pairs of compound and target were hits.

Legend:
Test in all cases: log2 fold change, soluble protein after heating vs DMSO (PISA); higher = thermal stabilisation; K562 cells, 10 uM, 30 min; active = over 0.2 and 3.5 SD of the protein, either way, in both replicates (recomputed)
[1] = compound: COC1=CC=C(C=C1)CN2C=CC3=C2C=C(C=C3)C(=O)NO
Outline: (§1)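 Soluble protein was quantified by TMTpro 16plex LC-MS/MS after channel sums were equalised. It was obtained as the supernatant after 21,000xg for 90 min from pooled aliquots of K562 cells (2×10^6 cells/mL, 10 μM compound, 30 min) heated for 3 min across 48°C-58°C and extracted in PBS with 0.5% NP-40 at 4°C. Thermal stability values are relative to control samples and come from duplicates. They are given as log2 fold changes.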

filanesib = compound: CON(C)C(=O)N1N=C(c2cc(F)ccc2F)S[C@@]1(CCCN)c1ccccc1 [filanesib]
Outline: as §1

zotarolimus = compound: CO[C@H]1C[C@@H]2CC[C@@H](C)[C@@](O)(O2)C(=O)C(=O)N2CCCC[C@H]2C(=O)O[C@H]([C@H](C)C[C@@H]2CC[C@H](n3cnnn3)[C@H](OC)C2)CC(=O)[C@H](C)/C=C(\C)[C@@H](O)[C@@H](OC)C(=O)[C@H](C)C[C@H](C)/C=C/C=C/C=C/1C [zotarolimus]
Outline: as §1

idasanutlin = compound: COc1cc(C(=O)O)ccc1NC(=O)[C@@H]1N[C@@H](CC(C)(C)C)[C@](C#N)(c2ccc(Cl)cc2F)[C@H]1c1cccc(Cl)c1F [idasanutlin]
Outline: as §1

alisertib = compound: COc1cc(Nc2ncc3c(n2)-c2ccc(Cl)cc2C(c2c(F)cccc2OC)=NC3)ccc1C(=O)O [alisertib]
Outline: as §1

[2] = compound: COc1cc2nc(-c3cc(F)ccc3O)nc(N[C@@H]3CNC[C@H]3C(C)(C)O)c2cc1OC
Outline: as §1

gefitinib = compound: COc1cc2ncnc(Nc3ccc(F)c(Cl)c3)c2cc1OCCCN1CCOCC1 [gefitinib]
Outline: as §1

[3] = compound: COc1cccc2cc(-c3nc([C@H]4CC[C@H](C(=O)O)CC4)n4ncnc(N)c34)[nH]c12
Outline: as §1

lapatinib = compound: CS(=O)(=O)CCNCc1ccc(-c2ccc3ncnc(Nc4ccc(OCc5cccc(F)c5)c(Cl)c4)c3c2)o1 [lapatinib]
Outline: as §1

pictilisib = compound: CS(=O)(=O)N1CCN(Cc2cc3nc(-c4cccc5[nH]ncc45)nc(N4CCOCC4)c3s2)CC1 [pictilisib]
Outline: as §1

[4] = compound: CS(=O)(=O)c1ccc(-c2cnc(N)c(C(=O)Nc3ccccc3)n2)cc1
Outline: as §1

crizotinib = compound: C[C@@H](Oc1cc(-c2cnn(C3CCNCC3)c2)cnc1N)c1c(Cl)ccc(F)c1Cl [crizotinib]
Outline: as §1

[5] = compound: C[C@@H]1COCCN1C2=NC(=NC(=C2)C3(CC3)S(=O)(=O)C)C4=C5C=CNC5=CC=C4
Outline: as §1

[6] = compound: C[C@H](C1=CC=C(C=C1)C(=O)NC2=C3C=CNC3=NC=C2)N
Outline: as §1

duvelisib = compound: C[C@H](Nc1ncnc2nc[nH]c12)c1cc2cccc(Cl)c2c(=O)n1-c1ccccc1 [duvelisib]
Outline: as §1

gandotinib = compound: Cc1cc(Nc2cc(CN3CCOCC3)c3nc(C)c(Cc4ccc(Cl)cc4F)n3n2)n[nH]1 [gandotinib]
Outline: as §1

tozasertib = compound: Cc1cc(Nc2cc(N3CCN(C)CC3)nc(Sc3ccc(NC(=O)C4CC4)cc3)n2)n[nH]1 [tozasertib]
Outline: as §1

[7] = compound: Cc1cc(SCc2sc(-c3ccc(C(F)(F)F)cc3)nc2C)ccc1OCC(=O)O
Outline: as §1

doramapimod = compound: Cc1ccc(-n2nc(C(C)(C)C)cc2NC(=O)Nc2ccc(OCCN3CCOCC3)c3ccccc23)cc1 [doramapimod]
Outline: as §1

ispinesib = compound: Cc1ccc(C(=O)N(CCCN)[C@@H](c2nc3cc(Cl)ccc3c(=O)n2Cc2ccccc2)C(C)C)cc1 [ispinesib]
Outline: as §1

Measured: log2 fold change

RDH10 (UniProt Q8IZV5)
UniProt Q8IZV5, sequence (Q8IZV5 whole entry, looked up): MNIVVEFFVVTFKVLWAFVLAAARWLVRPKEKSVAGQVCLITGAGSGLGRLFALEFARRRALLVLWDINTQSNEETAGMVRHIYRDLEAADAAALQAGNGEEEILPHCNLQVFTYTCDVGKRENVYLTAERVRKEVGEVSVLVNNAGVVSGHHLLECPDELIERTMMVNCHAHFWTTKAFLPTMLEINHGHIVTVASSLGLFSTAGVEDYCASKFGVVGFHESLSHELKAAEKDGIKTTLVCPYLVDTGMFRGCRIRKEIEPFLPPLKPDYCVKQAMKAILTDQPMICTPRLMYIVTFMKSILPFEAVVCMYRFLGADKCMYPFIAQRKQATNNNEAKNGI
inactive: [1] -0.007 | filanesib -0.023 | zotarolimus -0.03 | idasanutlin -0.14 | alisertib 0.013 | [2] 0.031 | gefitinib 0.083 | [3] 0.036 | lapatinib 0.037 | pictilisib 0.009 | [4] -0.016 | crizotinib 0.087 | [5] 0.116 | [6] -0.011 | duvelisib 0.015 | gandotinib -0.111 | tozasertib -0.009 | [7] -0.003 | doramapimod -0.016 | ispinesib 0.036

RPS6KA3 (UniProt P51812)
UniProt P51812, sequence (P51812 whole entry, looked up): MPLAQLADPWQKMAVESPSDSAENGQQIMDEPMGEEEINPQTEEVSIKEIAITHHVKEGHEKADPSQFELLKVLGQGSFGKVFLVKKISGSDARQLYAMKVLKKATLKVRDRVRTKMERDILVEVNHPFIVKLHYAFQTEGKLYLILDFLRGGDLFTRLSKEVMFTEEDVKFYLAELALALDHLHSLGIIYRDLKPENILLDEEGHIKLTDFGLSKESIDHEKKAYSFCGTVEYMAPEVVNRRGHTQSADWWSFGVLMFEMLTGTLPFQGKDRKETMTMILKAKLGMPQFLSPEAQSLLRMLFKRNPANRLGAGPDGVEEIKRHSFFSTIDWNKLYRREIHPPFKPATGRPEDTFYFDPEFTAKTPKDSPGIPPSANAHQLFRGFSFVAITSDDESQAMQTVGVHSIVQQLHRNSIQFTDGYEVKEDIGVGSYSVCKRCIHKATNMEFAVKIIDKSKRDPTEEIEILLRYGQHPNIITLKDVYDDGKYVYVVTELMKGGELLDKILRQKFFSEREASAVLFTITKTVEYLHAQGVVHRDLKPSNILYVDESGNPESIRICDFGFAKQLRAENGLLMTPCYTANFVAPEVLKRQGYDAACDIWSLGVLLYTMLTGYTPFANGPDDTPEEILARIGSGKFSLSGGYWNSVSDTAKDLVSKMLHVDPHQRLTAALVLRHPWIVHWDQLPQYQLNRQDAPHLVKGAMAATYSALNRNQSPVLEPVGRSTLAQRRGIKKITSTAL
inactive: [1] -0.013 | filanesib 0 | zotarolimus 0.033 | idasanutlin -0.008 | [2] -0.221 | gefitinib -0.033 | [3] 0.013 | lapatinib 0.011 | pictilisib -0.011 | [4] 0.023 | crizotinib -0.107 | [5] 0.024 | [6] -0.177 | duvelisib 0.02 | gandotinib -0.019 | tozasertib 0.103 | [7] 0.032 | doramapimod -0.066 | ispinesib -0.017

RGS10 (UniProt O43665)
UniProt O43665, sequence (O43665 whole entry, looked up): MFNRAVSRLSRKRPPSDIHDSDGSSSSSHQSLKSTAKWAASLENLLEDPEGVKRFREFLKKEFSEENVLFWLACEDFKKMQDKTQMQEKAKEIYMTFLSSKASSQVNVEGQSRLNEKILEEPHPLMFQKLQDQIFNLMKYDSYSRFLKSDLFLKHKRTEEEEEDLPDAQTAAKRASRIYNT
inactive: [1] -0.023 | filanesib -0.081 | zotarolimus 0.115 | idasanutlin 0.086 | alisertib -0.053 | [2] 0.003 | gefitinib 0.056 | [3] -0.014 | lapatinib 0.029 | pictilisib -0.028 | [4] 0.014 | crizotinib -0.045 | [5] 0.012 | [6] -0.231 | duvelisib 0.008 | gandotinib -0.023 | tozasertib 0.053 | [7] 0.024 | doramapimod 0.006 | ispinesib 0.017

RPS9 (UniProt P46781)
inactive: [1] -0.036 | filanesib 0.237 | zotarolimus 0.032 | idasanutlin 0.098 | alisertib -0.101 | [2] -0.083 | gefitinib -0.055 | [3] -0.211 | lapatinib 0.084 | pictilisib -0.195 | [4] -0.075 | crizotinib 0.02 | [5] -0.401 | [6] 0.278 | duvelisib -0.146 | gandotinib 0.188 | tozasertib 0.055 | [7] 0.024 | doramapimod 0.174 | ispinesib -0.04

RALA (UniProt P11233)
UniProt P11233, sequence (P11233 whole entry, looked up): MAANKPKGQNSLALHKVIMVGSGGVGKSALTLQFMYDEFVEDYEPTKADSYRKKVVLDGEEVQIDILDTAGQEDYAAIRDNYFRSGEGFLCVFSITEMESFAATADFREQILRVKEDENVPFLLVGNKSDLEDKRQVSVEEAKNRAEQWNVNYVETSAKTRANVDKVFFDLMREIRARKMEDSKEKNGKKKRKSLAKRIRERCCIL
active: [1] 0.348
inactive: filanesib -0.025 | zotarolimus 0.035 | idasanutlin -0.019 | alisertib -0.066 | [2] -0.066 | gefitinib 0.004 | [3] 0.053 | lapatinib 0.025 | pictilisib -0.099 | [4] 0.026 | crizotinib 0.112 | [5] 0.088 | [6] -0.097 | duvelisib -0.046 | gandotinib -0.001 | tozasertib 0.016 | [7] -0.009 | doramapimod -0.009 | ispinesib 0.03

RAB3IL1 (UniProt E9PK89)
inactive: [1] 0.031 | filanesib -0.22 | zotarolimus 0.093 | idasanutlin -0.035 | [2] 0.097 | gefitinib -0.034 | lapatinib 0.063 | pictilisib -0.075 | [4] 0.036 | crizotinib -0.003 | [5] 0.163 | [6] -0.211 | gandotinib 0.154 | tozasertib -0.099 | doramapimod -0.07 | ispinesib 0.07

RPS13 (UniProt P62277)
inactive: [1] -0.132 | filanesib 0.394 | zotarolimus 0.015 | idasanutlin 0.145 | alisertib -0.164 | [2] -0.012 | gefitinib -0.051 | [3] -0.316 | lapatinib 0.117 | pictilisib -0.226 | [4] -0.053 | crizotinib 0.076 | [5] -0.548 | [6] 0.403 | duvelisib -0.201 | gandotinib 0.296 | tozasertib 0.021 | [7] -0.013 | doramapimod 0.247 | ispinesib -0.195

SAP30 (UniProt O75446)
UniProt O75446, sequence (O75446 whole entry, looked up): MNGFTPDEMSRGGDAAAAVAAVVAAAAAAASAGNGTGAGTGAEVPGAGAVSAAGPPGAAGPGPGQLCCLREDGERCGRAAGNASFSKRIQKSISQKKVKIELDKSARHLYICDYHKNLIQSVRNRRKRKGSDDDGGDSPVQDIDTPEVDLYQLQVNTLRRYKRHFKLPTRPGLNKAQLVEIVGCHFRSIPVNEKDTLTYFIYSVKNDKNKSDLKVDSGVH
inactive: [1] 0.089 | filanesib 0.044 | zotarolimus 0.047 | idasanutlin 0.024 | alisertib -0.015 | [2] -0.059 | gefitinib 0.003 | [3] -0.095 | lapatinib -0.035 | pictilisib -0.068 | [4] -0.087 | crizotinib 0.012 | [5] -0.047 | [6] 0.098 | duvelisib -0.09 | gandotinib 0.162 | [7] 0.124 | doramapimod -0.088

RIOK3 (UniProt O14730)
UniProt O14730, sequence (O14730 whole entry, looked up): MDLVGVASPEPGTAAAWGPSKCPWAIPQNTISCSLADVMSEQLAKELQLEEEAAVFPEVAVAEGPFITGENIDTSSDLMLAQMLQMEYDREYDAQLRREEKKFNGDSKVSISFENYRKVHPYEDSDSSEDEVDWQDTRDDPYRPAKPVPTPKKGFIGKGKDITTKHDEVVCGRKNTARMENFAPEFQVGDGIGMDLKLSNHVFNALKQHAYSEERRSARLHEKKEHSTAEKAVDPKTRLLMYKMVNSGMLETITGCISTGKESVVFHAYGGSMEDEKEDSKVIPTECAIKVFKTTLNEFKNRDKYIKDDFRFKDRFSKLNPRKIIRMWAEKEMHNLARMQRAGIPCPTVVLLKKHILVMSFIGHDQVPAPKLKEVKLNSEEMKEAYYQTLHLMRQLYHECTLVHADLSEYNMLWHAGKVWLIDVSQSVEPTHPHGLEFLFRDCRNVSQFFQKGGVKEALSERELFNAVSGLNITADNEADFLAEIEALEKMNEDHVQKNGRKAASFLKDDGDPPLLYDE
inactive: [1] -0.039 | filanesib -0.049 | zotarolimus -0.019 | idasanutlin 0.052 | alisertib -0.029 | [2] -0.009 | gefitinib 0.007 | [3] 0.01 | lapatinib 0.003 | pictilisib 0.095 | [4] -0.004 | crizotinib -0.031 | [5] 0.029 | [6] -0.026 | duvelisib 0.034 | gandotinib 0.086 | tozasertib -0.033 | [7] -0.011 | doramapimod -0.019 | ispinesib -0.004

RBM6 (UniProt P78332)
UniProt P78332, sequence (P78332 whole entry, looked up): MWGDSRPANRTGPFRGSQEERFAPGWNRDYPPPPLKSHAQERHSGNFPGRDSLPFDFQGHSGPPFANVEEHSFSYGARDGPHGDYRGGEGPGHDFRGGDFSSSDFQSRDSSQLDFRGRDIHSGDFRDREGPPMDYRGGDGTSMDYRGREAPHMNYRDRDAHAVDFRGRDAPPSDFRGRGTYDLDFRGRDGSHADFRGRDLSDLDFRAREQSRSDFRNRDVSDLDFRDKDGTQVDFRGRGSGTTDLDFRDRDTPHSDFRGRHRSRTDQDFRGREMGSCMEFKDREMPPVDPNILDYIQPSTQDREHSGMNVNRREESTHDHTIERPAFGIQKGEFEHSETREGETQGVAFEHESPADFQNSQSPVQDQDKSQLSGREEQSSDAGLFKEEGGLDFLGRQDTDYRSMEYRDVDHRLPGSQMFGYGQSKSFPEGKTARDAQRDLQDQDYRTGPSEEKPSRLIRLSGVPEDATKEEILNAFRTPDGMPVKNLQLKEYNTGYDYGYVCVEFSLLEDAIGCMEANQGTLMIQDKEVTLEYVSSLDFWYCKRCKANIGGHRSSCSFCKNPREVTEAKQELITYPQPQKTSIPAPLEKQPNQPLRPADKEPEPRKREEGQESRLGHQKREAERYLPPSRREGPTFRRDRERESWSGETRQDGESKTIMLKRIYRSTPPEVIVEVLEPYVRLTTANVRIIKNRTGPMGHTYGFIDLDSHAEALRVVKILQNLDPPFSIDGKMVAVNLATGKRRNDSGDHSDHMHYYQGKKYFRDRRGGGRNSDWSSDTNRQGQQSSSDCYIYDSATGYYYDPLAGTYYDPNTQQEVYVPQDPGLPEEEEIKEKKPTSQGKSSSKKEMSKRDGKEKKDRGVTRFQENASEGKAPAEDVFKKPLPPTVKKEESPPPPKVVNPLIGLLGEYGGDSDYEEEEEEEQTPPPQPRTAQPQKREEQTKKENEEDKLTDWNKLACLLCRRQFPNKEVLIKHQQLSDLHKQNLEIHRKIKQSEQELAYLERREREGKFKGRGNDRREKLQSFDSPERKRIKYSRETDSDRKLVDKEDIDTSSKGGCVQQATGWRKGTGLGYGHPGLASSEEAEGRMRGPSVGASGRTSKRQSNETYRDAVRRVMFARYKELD
inactive: [1] 0.044 | filanesib -0.067 | zotarolimus 0.064 | idasanutlin 0.101 | alisertib -0.431 | [2] -0.02 | gefitinib -0.007 | [3] 0.005 | lapatinib 0.121 | pictilisib -0.044 | [4] 0 | crizotinib 0.148 | [6] 0.013 | duvelisib -0.154 | gandotinib -0.043 | tozasertib -0.094 | [7] -0.183 | doramapimod 0.032

SCO2 (UniProt O43819)
UniProt O43819, sequence (O43819 whole entry, looked up): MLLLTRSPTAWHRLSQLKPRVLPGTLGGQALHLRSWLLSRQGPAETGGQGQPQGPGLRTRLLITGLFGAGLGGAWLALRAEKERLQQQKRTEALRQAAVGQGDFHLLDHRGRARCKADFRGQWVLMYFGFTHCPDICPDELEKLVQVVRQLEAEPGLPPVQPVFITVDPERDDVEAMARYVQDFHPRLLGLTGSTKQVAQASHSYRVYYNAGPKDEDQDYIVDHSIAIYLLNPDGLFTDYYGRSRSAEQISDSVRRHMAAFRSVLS
inactive: [1] -0.078 | filanesib 0.039 | zotarolimus 0.057 | idasanutlin -0.099 | alisertib -0.103 | [2] -0.097 | [3] 0.117 | lapatinib 0 | pictilisib -0.015 | [4] 0.062 | crizotinib -0.106 | [5] 0.05 | [6] -0.016 | duvelisib 0.14 | gandotinib 0.026 | tozasertib 0 | [7] 0.061 | doramapimod -0.031 | ispinesib -0.134

SDHAF4 (UniProt Q5VUM1)
UniProt Q5VUM1, sequence (Q5VUM1 whole entry, looked up): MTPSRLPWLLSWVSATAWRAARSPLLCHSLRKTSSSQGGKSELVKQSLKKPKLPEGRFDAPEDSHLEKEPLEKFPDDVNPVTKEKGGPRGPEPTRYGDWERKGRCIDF
inactive: [1] -0.072 | filanesib 0.034 | zotarolimus -0.01 | idasanutlin -0.223 | alisertib -0.073 | [2] -0.026 | gefitinib 0.026 | [3] 0.096 | lapatinib -0.154 | [4] 0.033 | crizotinib -0.047 | [5] 0.153 | [6] 0.181 | duvelisib 0.003 | tozasertib 0 | [7] -0.038 | doramapimod 0.091

RELA (UniProt Q04206)
UniProt Q04206, sequence (Q04206 whole entry, looked up): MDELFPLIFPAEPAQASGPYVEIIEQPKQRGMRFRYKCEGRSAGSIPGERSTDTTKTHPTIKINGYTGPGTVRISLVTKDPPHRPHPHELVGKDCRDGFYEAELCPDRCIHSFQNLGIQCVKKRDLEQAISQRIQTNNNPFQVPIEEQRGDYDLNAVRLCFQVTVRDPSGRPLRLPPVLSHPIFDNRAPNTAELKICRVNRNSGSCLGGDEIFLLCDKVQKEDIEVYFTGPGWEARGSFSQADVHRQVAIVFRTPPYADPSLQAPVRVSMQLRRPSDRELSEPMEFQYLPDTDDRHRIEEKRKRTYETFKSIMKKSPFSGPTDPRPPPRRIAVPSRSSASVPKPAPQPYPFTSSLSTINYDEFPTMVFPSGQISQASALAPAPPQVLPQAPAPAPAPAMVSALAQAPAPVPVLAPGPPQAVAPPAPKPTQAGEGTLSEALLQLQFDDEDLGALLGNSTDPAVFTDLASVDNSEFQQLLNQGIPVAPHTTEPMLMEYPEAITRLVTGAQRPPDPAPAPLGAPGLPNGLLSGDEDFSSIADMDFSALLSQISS
inactive: [1] 0.025 | filanesib -0.002 | zotarolimus 0.024 | idasanutlin -0.039 | alisertib -0.028 | [2] -0.031 | gefitinib 0.023 | [3] 0.005 | lapatinib 0.012 | pictilisib -0.007 | [4] 0.03 | crizotinib 0.036 | [5] 0.005 | [6] -0.029 | duvelisib 0.018 | gandotinib -0.086 | tozasertib 0.059 | [7] 0.055 | ispinesib 0.017

RAB9A (UniProt P51151)
UniProt P51151, sequence (P51151 whole entry, looked up): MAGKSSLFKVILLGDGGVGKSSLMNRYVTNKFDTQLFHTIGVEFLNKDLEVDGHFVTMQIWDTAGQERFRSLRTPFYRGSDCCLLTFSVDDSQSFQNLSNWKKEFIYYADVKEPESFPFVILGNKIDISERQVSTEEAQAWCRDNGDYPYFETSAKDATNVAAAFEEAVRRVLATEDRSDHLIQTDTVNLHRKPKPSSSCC
inactive: [1] 0.022 | filanesib -0.074 | zotarolimus 0.024 | idasanutlin -0.026 | alisertib -0.021 | [2] 0.008 | gefitinib 0.015 | [3] 0.067 | lapatinib -0.026 | pictilisib -0.011 | [4] 0.007 | crizotinib -0.119 | [5] -0.006 | [6] -0.044 | duvelisib 0.04 | gandotinib 0 | tozasertib 0.018 | [7] 0.016 | doramapimod 0.018 | ispinesib -0.168

RALY (UniProt Q9UKM9)
UniProt Q9UKM9, sequence (Q9UKM9 whole entry, looked up): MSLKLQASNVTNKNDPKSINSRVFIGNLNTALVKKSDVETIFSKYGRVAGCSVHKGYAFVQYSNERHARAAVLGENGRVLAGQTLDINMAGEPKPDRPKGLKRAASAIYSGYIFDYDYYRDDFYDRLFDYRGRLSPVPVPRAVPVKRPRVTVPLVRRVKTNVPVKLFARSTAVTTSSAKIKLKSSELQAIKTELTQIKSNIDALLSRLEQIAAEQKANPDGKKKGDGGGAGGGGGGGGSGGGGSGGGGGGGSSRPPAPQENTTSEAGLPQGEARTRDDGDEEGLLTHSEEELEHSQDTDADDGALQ
inactive: [1] -0.038 | filanesib 0.216 | zotarolimus 0.055 | alisertib 0.041 | [2] -0.152 | gefitinib -0.099 | [3] -0.148 | lapatinib 0.22 | pictilisib -0.02 | [4] -0.149 | crizotinib -0.068 | [5] -0.138 | [6] 0.316 | duvelisib -0.161 | gandotinib 0.098 | tozasertib 0.051 | [7] 0.043 | doramapimod 0.01 | ispinesib -0.082
active: idasanutlin 0.72

RAD50, A0A494C0Y7
inactive: [1] -0.054 | filanesib 0.001 | zotarolimus -0.021 | idasanutlin -0.05 | alisertib 0.127 | [2] -0.077 | [3] 0.035 | lapatinib -0.142 | pictilisib 0.085 | [4] 0.029 | crizotinib -0.024 | [6] 0.204 | duvelisib 0.067 | gandotinib 0.021 | tozasertib -0.042 | [7] 0.054 | doramapimod 0.034 | ispinesib -0.054
